Screening results deposited in PubChem by National Center for Advancing Translational Sciences (NCATS).
aSyn rescue: rescues yeast growth from alpha-synuclein toxicity. Yeast expressing alpha-synuclein, growth rescue, BacTiter-Glo, 24 h. Potency, µM (doses to about 46.1 µM), inactives show top-dose growth rescue (activation), actives largely listed as activators. actives 0.14% (n = 370,000); note: % of control where 0% means no effect; nearly all actives have a fitted effect of over 65% in size
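Galactose-induced alpha-syn yeast (OD600=0.02, raffinose-pregrown) + pinned cpd, 24 hr, 30 deg C; growth by BacTiter-Glo luminescence. Growth restoration scores as activation.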
Abeta rescue: restores growth of yeast expressing A-beta42 peptide; yeast expressing A-beta42, growth rescue, OD600, 48 h; response scale: 0% DMSO, 100% iron-clioquinol control; Potency, µM (highest dose often 46.1 µM), actives largely listed as activators; actives 0.063% (n = 410,000); AID 1347071; note: nearly all actives have a fitted effect of over 55% in size
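Yeast growth medium received pinned compounds, then yeast cells expressing toxic A-beta were added; plates incubated at 30 C for 48 hr. Growth read as absorbance at 600 nm, normalized to DMSO and equimolar FeCl3 plus clioquinol controls.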
FUS yeast rescue: FUS proteinopathy suppression in yeast | S. cerevisiae FUS-expressing, growth rescue, OD600, 24 h | Potency, µM (doses to about 76.6 µM), actives largely listed as activators | actives 0.24% (n = 390,000);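 note: plate controls were DMSO vehicle for no effect and reference control for full effect; nearly all actives have a fitted effect of over 55% in size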
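Absorbance at 600 nm, taken 24hr after compound addition, measured rescue of FUS-yeast growth at 30C. Induction used 2% galactose with seeding at OD 0.005. Controls: CP55940 from 92uM final, DMSO only.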
TDP43 rescue: inhibitors of TDP-43 toxicity in yeast. Potency, µM (highest dose often 46.1 µM), for the others: at the highest dose growth rescue (activation), most hits filed as activators. actives 1.8% (n = 410,000). TDP-43 expressing yeast growth rescue, BacTiter-Glo, 24 h. AID 652104; note: % of control where 0% means no effect; nearly all actives have a fitted effect of over 50% in size
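Galactose-induced TDP-43 yeast, OD600=0.02, compound pinned; 24 hr, 30 deg C; BacTiter-Glo luminescence for growth. Inhibitors of TDP-43 toxicity read as activators.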
* marks the source's active call; other numbers are inactive results; i = inactive; ? = inconclusive; nt = not tested or not shown; [ ] = another dose, or the depositor's remark. Compounds with a hit are over-represented: about 2.1% of the library has one in this group of screens. Calls come from the whole dose curve; as a rule, active = well fitted curve in the direction sought with a large enough effect; inconclusive = small, poorly fitted or top-dose-only effect, or another doubt; inactive = no such curve, though single readings can be large; an effect the other way counts as inactive or inconclusive. Potency is the fitted concentration of half-maximal effect.

SMILES	aSyn rescue	Abeta rescue	FUS yeast rescue	TDP43 rescue
Cc1cccc(N2CCN(C(=O)CSc3ccsc3[N+](=O)[O-])CC2C)c1 (stereo not given)	8.9%	?	i	17.8µM*
CCN1CCN(C(=O)CS(=O)(=O)Cc2nc(-c3ccccc3C)oc2C)CC1	-4.6%	i	i	-17.3%
Cc1nc([N+](=O)[O-])c(Br)n1CC(=O)c1ccccc1	14.0%	i[9.22 µM]	i	16.1%
COc1ccccc1Nc1nn2c(=O)c3ccc(C(=O)NCCC4=CCCCC4)cc3nc2s1	-3.8%	i	i	5.1%
Cc1ccc(C)c(N2CCN(C(=O)NCc3noc4ccc(C)cc34)CC2)c1	nt	i	i	?
N#Cc1nc(N2CCCCC2)nc(N2CCCCC2)n1	3.1%	nt	nt	nt
O=C(O)c1ccc(N=C2SCC(=O)N2Cc2ccccc2)cc1	24.7%	i	i	?
Cc1ccc(C(=O)Nc2cccc(NC(=O)c3ccc(C)o3)n2)o1	-15.4%	i	i	7.94µM*
CC(C)c1ccc(NC(=O)c2cc3c(s2)-c2ccccc2SC3)cc1	nt	i	i	15.5%
Cc1ccc(OCCSc2nnc(-c3cccs3)n2C)cc1	5.7%	i	i	12.6µM*
CC(C)CCNc1nc(Nc2ccccc2)c2cnn(C)c2n1	nt	i	?	17.8µM*
CCCc1ccc(-c2csc(NC(=O)C3=COCCO3)n2)cc1	-4.9%	i	i	15.8µM*
COc1cc(Nc2nc(SCc3cccc(Cl)c3)nc3ccccc23)cc(OC)c1	nt	i	i	17.8µM*
CCCCN(C)CCCNC(=O)Cn1ncc2c3ccccc3n(Cc3cccc(Cl)c3)c2c1=O	nt	i	i	19.1%[9.22 µM]
O=C(Nc1ccc(S(=O)(=O)N2CCOCC2)cc1)C1CCN(S(=O)(=O)c2ccc(F)cc2)CC1	-4.1%	i	?	14.1µM*
Cc1oc2c(c1C(=O)c1ccccc1)C(=O)C(=O)c1ccccc1-2	21.3%	i	i	15.8µM*
Fc1ccc(N/N=C/c2ccc(N3CCOCC3)cc2)c(F)c1	12.8%	i	i	17.8µM*
Cc1ccc(S(=O)(=O)N2CCOC23CCN(C(=O)c2ccccc2Br)CC3)cc1	4.5%	nt	i	15.8µM*
Cc1ccc(C)c(N2CCN(C(=O)c3cnc4c(-c5ccccc5)c(C)nn4c3C)CC2)c1	nt	i	i	14.2%
c1ccc(OCc2nc(-c3ccncc3)no2)cc1	3.7%	i	i	11.2µM*
O=C(Nc1nc2n(n1)C(c1ccccc1)C=C(c1ccccc1)N2)c1ccc(Cl)c([N+](=O)[O-])c1 (stereo not given)	nt	i	i	0.0%[9.22 µM]
Cn1ncc(Cl)c1C(=O)Nc1cccc(Cl)c1	6.7%	i	i	7.08µM*
COc1cc(C(=O)NCCSc2c(C)[nH]c3ccccc23)cc(OC)c1OC	nt	i	i	22.5%
COc1ccc(N2CCN(C(=O)c3ccc4c(c3)N(Cc3cc(C)ccc3C)C(=O)c3ccccc3S4=O)CC2)cc1 (stereo not given)	nt	i	i	22.8%
COc1ccc(-c2cncnc2-c2ccc(OC)cc2O)cc1	-1.5%	i	i	16.0%
SMILES	aSyn rescue	Abeta rescue	FUS yeast rescue	TDP43 rescue
O=C(c1cc([N+](=O)[O-])ccc1Cl)N1CCN(c2ccccn2)CC1	0.7%	i	i	-5.3%
O=C(C1CCCN1S(=O)(=O)c1ccccc1[N+](=O)[O-])N1CCc2ccccc2C1 (stereo not given)	nt	nt	i	nt
CNC(=O)c1ccc(Nc2nnc(-c3ccc(C)c(S(=O)(=O)N4CCOCC4)c3)c3ccccc23)cc1	nt	i	i	12.5%
COc1ccccc1/C=C/c1nc2ccccc2[nH]1	-27.4%	nt	nt	nt
CC1CCN(C(=O)CSCC(=O)Nc2nc(-c3cccs3)cs2)CC1	-15.5%	i	?	35.5µM*
CCC(C(=O)c1ccc2ncccc2c1)c1ccccc1 (stereo not given)	7.5%	i	i	14.1µM*
COc1ccc(NC(=O)Cn2c(=O)n(-c3cc(C)cc(C)c3)c(=O)c3oc4ccccc4c32)cc1OC	nt	i	i	21.6%
Cc1ccc(CNc2nccn(-c3cc(C)cc(C)c3)c2=O)cc1	nt	i	i	?
COC(=O)[C@@]1(Cc2ccc(OC)cc2)[C@H]2c3cc(C(=O)N4CCCC4)n(Cc4ccc(S(C)(=O)=O)cc4)c3C[C@H]2CN1C(=O)c1ccccc1	4.1%	i	25.1µM*	10.9%
CCOc1ccc(CCNC(=O)CCSCc2cccc(Cl)c2)cc1OCC	nt	i	i	22.4µM*
COCCNC(=O)c1ccc(CSc2nc3ccccc3s2)cc1	-3.4%	i	i	?
